Shown are actives, neighbours in structure and some others; about 3.4% of the full set was active somewhere.
GPR151 ag – human GPR151 activation; Q8TDV0; PathHunter beta-arrestin GPR151 cells, luminescence; activation, % at 11.2 µM; 1% of 650,000 active; AID 1508602; in the data active = activation above about 4.9%
Target sequence (Q8TDV0 whole entry, looked up): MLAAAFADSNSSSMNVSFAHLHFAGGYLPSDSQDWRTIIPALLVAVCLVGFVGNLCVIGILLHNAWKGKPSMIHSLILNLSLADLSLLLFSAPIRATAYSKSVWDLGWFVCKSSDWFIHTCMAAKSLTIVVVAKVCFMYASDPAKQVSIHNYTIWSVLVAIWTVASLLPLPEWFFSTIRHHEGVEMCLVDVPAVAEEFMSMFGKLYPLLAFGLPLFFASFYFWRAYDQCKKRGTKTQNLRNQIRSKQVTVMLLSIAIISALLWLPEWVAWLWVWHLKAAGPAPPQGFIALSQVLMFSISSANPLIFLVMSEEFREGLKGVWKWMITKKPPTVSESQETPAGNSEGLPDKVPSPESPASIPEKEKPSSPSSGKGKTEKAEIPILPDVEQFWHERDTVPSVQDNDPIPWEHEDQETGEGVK
TEAD-YAP block – TEAD-YAP interaction inhibition | HEK-TIYL cells, TEAD-Gal4/YAP UAS-luciferase luminescence | inhibition, % at 9.12 µM | 1.4% of 640,000 active; in the data active = inhibition above about 32%
FBW7 act – activators of human E3 ligase FBW7; Q969H0; AlphaScreen FBW7–phospho-cyclin E peptide binding, activator screen; normalized activity (activation), % at 26.1 µM; 0.13% of 650,000 active; in the data active = normalized activity above about 1.9%;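 note: purified mutant Fbw7 with reduced substrate affinity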
MITF primary – human MITF inhibition, primary screen. AID 1259374. inhibition, % at 2.6 µM. O75030. 0.91% of 650,000 active. AlphaScreen MITF homodimerization, bead proximity signal; in the data active = inhibition above about 50%
GPR151 conf act – confirmation of human GPR151 activators. shares compounds with GPR151 ag. GPR151 PathHunter beta-arrestin cells, luminescence, 90 min; % of EA-reagent control over plate median. activation, % at 11.2 µM. 6,700 tested, under 10 active. AID 1508609;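 active = mean percent activation across replicates above the confirmation screen cutoff of 4.91%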
GPR119 ag – GPR119 activation, counter-screen for GPR151 activators; GPR119 PathHunter beta-arrestin cells, luminescence, 90 min; 0 = compound-well median, 100 = enzyme-acceptor control; AID 1508611; 0.3% of 6,700 active; shares compounds with GPR151 ag; activation, % at 11.2 µM;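 active = mean percent activation in the counterscreen above 29.09%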;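 note: counterscreen on off-target GPR119 to flag nonselective hits from the GPR151 activator screen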
Hits are given with their value.

What do the screens show for `CC(=O)NCCSCc1cc2cccc3c2n(c1=O)CCC3`?
GPR151 ag: 6.3; TEAD-YAP block: inactive; FBW7 act: inactive; MITF primary: inactive; GPR151 conf act: inactive; GPR119 ag: inactive

How did CCNc1c(NS(=O)(=O)c2cccc(C#N)c2)c(=O)oc2ccccc12 do in these assays?
GPR151 ag: inactive; TEAD-YAP block: inactive; FBW7 act: inactive; MITF primary: inactive

What do the screens show for `c1c2c(cc3c1OCCO3)C1CN(C2)Cc2cc3c(cc21)OCCO3`?
GPR151 ag: 7.4; TEAD-YAP block: inactive; FBW7 act: inactive; MITF primary: inactive; GPR151 conf act: inactive; GPR119 ag: inactive

Results for COc1ccc(NC(=O)CN2C(=O)CC(c3ccccc3)Sc3ccccc32)cc1OC (centres undefined) ?
GPR151 ag: 7.4; TEAD-YAP block: inactive; FBW7 act: inactive; MITF primary: inactive; GPR151 conf act: inactive; GPR119 ag: inactive

How did FC(F)(F)c1ccc(Cn2cnc3c(NC4CCN(Cc5ccccc5)CC4)nc(Nc4ccc(C(F)(F)F)cc4)nc32)cc1 do in these assays?
GPR151 ag: 5.9; TEAD-YAP block: inactive; FBW7 act: inactive; MITF primary: inactive; GPR151 conf act: inactive; GPR119 ag: inactive

How did COC(=O)C(CC(C)C)NC(=O)CSC1=NC(=O)C(c2ccccc2)C(=O)N1 (centres undefined) do in these assays?
GPR151 ag: 5.6; TEAD-YAP block: inactive; FBW7 act: inactive; MITF primary: inactive; GPR151 conf act: inactive; GPR119 ag: inactive

Results for COc1ccc(-c2noc(CNC(=O)CC(C)(C)C)n2)cc1 ?
GPR151 ag: inactive; TEAD-YAP block: inactive; FBW7 act: inactive; MITF primary: inactive

What do the screens show for `CCOC(=O)C1(CCCc2ccccc2)CCN(C(=O)c2cccnc2C)CC1`?
GPR151 ag: inactive; TEAD-YAP block: inactive; FBW7 act: inactive; MITF primary: inactive

What do the screens show for `Cc1ccc(NC(=O)C(CC(=O)O)C2CCCO2)cc1` (centres undefined)?
GPR151 ag: 18.6; TEAD-YAP block: inactive; FBW7 act: inactive; MITF primary: inactive; GPR151 conf act: inactive; GPR119 ag: inactive

How did O=C(COC(=O)c1cc([N+](=O)[O-])ccc1O)c1cccs1 do in these assays?
GPR151 ag: inactive; TEAD-YAP block: inactive; FBW7 act: inactive; MITF primary: inactive

Results for O=C1c2cccc3c([N+](=O)[O-])ccc(c23)C(=O)N1CCc1ccccc1 ?
GPR151 ag: 6.9; TEAD-YAP block: inactive; FBW7 act: inactive; MITF primary: inactive; GPR151 conf act: inactive; GPR119 ag: inactive

Results for CC(C)CC(=O)NC(c1ccc2c(c1)OCO2)c1c(O)ccc2ccccc12 (centres undefined) ?
GPR151 ag: 5.2; TEAD-YAP block: inactive; FBW7 act: inactive; MITF primary: inactive; GPR151 conf act: inactive; GPR119 ag: inactive

Results for Cc1ccccc1-c1nc(-c2ccc(Cl)cc2)no1 ?
GPR151 ag: 5.1; TEAD-YAP block: inactive; FBW7 act: inactive; MITF primary: inactive; GPR151 conf act: inactive; GPR119 ag: inactive

Results for CC1CN(CC(O)COc2ccc(S(=O)(=O)N3CCCC3)cc2[N+](=O)[O-])CC(C)O1 (centres undefined) ?
GPR151 ag: 5.7; TEAD-YAP block: inactive; FBW7 act: inactive; MITF primary: inactive; GPR151 conf act: inactive; GPR119 ag: inactive

How did OC1(c2cccs2)CN(c2ccccc2)C2=[N+]1CCCS2 (centres undefined) do in these assays?
GPR151 ag: inactive; TEAD-YAP block: inactive; FBW7 act: inactive; MITF primary: inactive

Results for O=C(O)CC(NC(=O)C12CC3CC(CC(C3)C1)C2)c1cccc([N+](=O)[O-])c1 (centres undefined) ?
GPR151 ag: 6.0; TEAD-YAP block: inactive; FBW7 act: inactive; MITF primary: inactive; GPR151 conf act: inactive; GPR119 ag: inactive

Results for CCN(c1ccccc1)S(=O)(=O)c1ccc(F)c(C(=O)Nc2ccc(OC)cc2)c1 ?
GPR151 ag: 8.7; TEAD-YAP block: inactive; FBW7 act: inactive; MITF primary: inactive; GPR151 conf act: inactive; GPR119 ag: inactive

What do the screens show for `Cc1ccc(C(=O)Nc2ccc(S(=O)(=O)N3CCCCC3c3cccnc3)cc2)cc1` (centres undefined)?
GPR151 ag: inactive; TEAD-YAP block: inactive; FBW7 act: inactive; MITF primary: inactive

What do the screens show for `O=C(c1ccc(Cl)cc1)N1CCN(c2ccc([N+](=O)[O-])c(NCc3ccco3)c2)CC1`?
GPR151 ag: 6.0; TEAD-YAP block: inactive; FBW7 act: inactive; MITF primary: inactive; GPR151 conf act: inactive; GPR119 ag: inactive

How did Cc1cccc(Nc2c([N+](=O)[O-])ccc3nonc23)c1 do in these assays?
GPR151 ag: inactive; TEAD-YAP block: inactive; FBW7 act: inactive; MITF primary: inactive

What do the screens show for `COc1cccc(N2CC(NC(=O)N3CCN(c4ccc([N+](=O)[O-])cc4)CC3)CC2=O)c1` (centres undefined)?
GPR151 ag: 12; TEAD-YAP block: inactive; FBW7 act: inactive; MITF primary: inactive; GPR151 conf act: inactive; GPR119 ag: inactive

Results for CC1=NN2C(=N)/C(=C\c3ccc(SCc4ccco4)o3)C(=O)N=C2S1 ?
GPR151 ag: inactive; TEAD-YAP block: inactive; FBW7 act: inactive; MITF primary: inactive

What do the screens show for `C=CCc1cccc(/C=N/NS(C)(=O)=O)c1O`?
GPR151 ag: inactive; TEAD-YAP block: inactive; FBW7 act: inactive; MITF primary: inactive

What do the screens show for `Brc1ccc(-c2c[n+]3c(n2Cc2ccccc2)SCCC3)cc1`?
GPR151 ag: inactive; TEAD-YAP block: inactive; FBW7 act: inactive; MITF primary: inactive

Results for COc1ccc(NC(=O)CN2C(=O)COc3ccc(C)cc32)cc1OC ?
GPR151 ag: 6.0; TEAD-YAP block: inactive; FBW7 act: inactive; MITF primary: inactive; GPR151 conf act: inactive; GPR119 ag: inactive

How did COc1ccccc1/C=C(\NC(=O)c1ccccc1)C(=O)Nc1cccc(C(C)=O)c1 do in these assays?
GPR151 ag: 5.8; TEAD-YAP block: inactive; FBW7 act: inactive; MITF primary: inactive; GPR151 conf act: inactive; GPR119 ag: inactive

What do the screens show for `CC1(C(=O)NNC(=O)Nc2cccc([N+](=O)[O-])c2)CC1(Cl)Cl` (centres undefined)?
GPR151 ag: 6.4; TEAD-YAP block: inactive; FBW7 act: inactive; MITF primary: inactive; GPR151 conf act: inactive; GPR119 ag: inactive

How did CC(C)NC(=O)c1cc(Sc2ccccc2Cl)nc2ccccc12 do in these assays?
GPR151 ag: inactive; TEAD-YAP block: inactive; FBW7 act: inactive; MITF primary: inactive

Results for C=C(C)CN(CC)Cc1nc(-c2ccccn2)no1 ?
GPR151 ag: 14; TEAD-YAP block: inactive; FBW7 act: inactive; MITF primary: inactive; GPR151 conf act: inactive; GPR119 ag: inactive

Results for O=C(NCc1ccc(F)cc1)c1nn2c(C(F)(F)F)cc(-c3ccccc3)nc2c1Br ?
GPR151 ag: 5.9; TEAD-YAP block: inactive; FBW7 act: inactive; MITF primary: inactive; GPR151 conf act: inactive; GPR119 ag: inactive

What do the screens show for `CCOc1ccc(-n2c(-c3ccccc3)csc2=NC(C)=O)cc1`?
GPR151 ag: inactive; TEAD-YAP block: inactive; FBW7 act: inactive; MITF primary: inactive

Results for Cc1cc(NCc2ccccc2)nc(NCCN2CCOCC2)n1 ?
GPR151 ag: 6.0; TEAD-YAP block: inactive; FBW7 act: inactive; MITF primary: inactive; GPR151 conf act: inactive; GPR119 ag: inactive
